This is a sample that favours compounds with a hit; in the whole collection about 2.3% have one here.
CHRM1 antagonist – human CHRM1 antagonism | inhibition, % at 3 µM | CHO-K1 hM1, Fluo-8 calcium fluorescence, ACh EC80 antagonist | P11229 | hit rate 1.3% among 360,000 | AID 588852;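 active = percent inhibition above its own plate's cutoff, namely the mean of that plate's compound wells plus 3 SD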;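 note: peak over basal fluorescence ratio during 140 s after agonist addition; 0% = ACh EC80 plus DMSO and 100% = DMSO alone without agonist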
Target sequence (P11229 whole entry, looked up): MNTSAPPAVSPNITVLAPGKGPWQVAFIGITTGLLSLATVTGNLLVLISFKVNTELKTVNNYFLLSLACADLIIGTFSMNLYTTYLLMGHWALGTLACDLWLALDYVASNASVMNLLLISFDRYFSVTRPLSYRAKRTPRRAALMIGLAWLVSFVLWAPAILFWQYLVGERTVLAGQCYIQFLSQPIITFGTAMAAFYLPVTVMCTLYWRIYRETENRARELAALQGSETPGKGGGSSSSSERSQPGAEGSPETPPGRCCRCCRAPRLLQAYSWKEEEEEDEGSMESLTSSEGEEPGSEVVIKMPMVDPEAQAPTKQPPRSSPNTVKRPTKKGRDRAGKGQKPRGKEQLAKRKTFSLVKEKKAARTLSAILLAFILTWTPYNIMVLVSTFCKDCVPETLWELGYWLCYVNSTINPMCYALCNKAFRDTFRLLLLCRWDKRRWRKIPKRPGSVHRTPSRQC
CHO-K1 Ca antag – M1 antagonist counterscreen hit in parental CHO-K1 cells | inhibition, % at 3 µM | ATP-induced calcium, Fluo-8 fluorescence | hit rate 0.6% among 360,000 | AID 602250;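 active = inhibition above a per-plate cutoff, the plate's mean sample inhibition plus 3 SD, cut at about 24% in these data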;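 note: 0% = DMSO plus EC80 ATP and 100% = DMSO alone without ATP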
CHO-K1 Ca PAM – nonselective activator or artifact in parental CHO-K1 calcium assay | AID 602247 | hit rate 0.02% among 360,000 | ATP EC20, Fluo-8 calcium fluorescence; 0% at ATP EC20, 100% at ATP max | activation, % at 3 µM;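 active = activation above the run cutoff, the mean activation of all test compounds plus 3 SD, cut at about 40% in these data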;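 note: peak over basal fluorescence ratio in a 140 s read after ATP addition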
CHRM1 agonist – agonists of human M1 muscarinic receptor; CHO-K1 hM1, Fluo-8 calcium fluorescence, agonist mode; 0% DMSO, 100% acetylcholine EC100; activation, % at 3 µM; hit rate 0.33% among 360,000; AID 588814;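 active = activation above the run's mean compound activation plus 3 SD, cut at about 16% in these data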;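 note: peak over basal fluorescence ratio within a 140 s kinetic read after compound addition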
M1 PAM – potentiates human M1 receptor response to acetylcholine | P11229 | CHO-K1 hM1, Fluo-8 calcium fluorescence, ACh EC20; 0% = ACh EC20, 100% = maximal ACh | activation, % at 3 µM | hit rate 0.088% among 360,000; in the data active = activation above about 19%, passing the limit was not always enough
CHO-K1 Ca ag – counter-screen for M1 agonists: effect in parental CHO-K1 cells; AID 602248; activation, % at 3 µM; Fluo-8 calcium fluorescence; scaled to maximal ATP response, vehicle zero; hit rate 0.48% among 360,000; in the data active = activation above about 15%;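 note: untransfected CHO-K1 host cells lacking M1 receptor as counterscreen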
Starred values were filed as active, the others as inactive; x = no result given.

SMILES | CHRM1 antagonist | CHO-K1 Ca antag | CHO-K1 Ca PAM | CHRM1 agonist | M1 PAM | CHO-K1 Ca ag
COc1ccc(CN2CCN(C(=O)c3cc(-c4cccnc4)nc4ccc(Cl)cc34)CC2)c(OC)c1OC | 58.2* | 13.1 | -19.2 | -3.3 | -21.7 | 6.4
CCOc1ccc(-n2nnc3c(=O)n(CC(=O)N4CCCc5ccccc54)cnc32)cc1 | 74.3* | 4.0 | 13.4 | -10.0 | -32.0 | -0.7
C[C@@H]1CN([C@@H](C)CO)C(=O)CCCn2cc(nn2)CO[C@H]1CN(C)S(=O)(=O)c1cccs1 | 10.9 | 7.6 | -10.9 | -1.7 | -3.8 | 0.5
CC(=O)c1ccc(OCCCC(=O)NCC(c2ccco2)N(C)C)cc1 (stereo not drawn) | 0.4 | 25.4* | -8.2 | -4.9 | 0.2 | -0.2
C=CCN(C(=O)CCC(=O)Nc1cc(C)on1)C(C(=O)NC1CCCC1)c1cccnc1 (stereo not drawn) | 5.6 | 23.8* | -6.8 | -2.3 | -1.8 | -0.4
Cc1ccc(Cc2nc3ccccc3[nH]2)cc1 | 0.6 | -8.8 | 11.6 | -1.2 | 5.5 | 1.0
COCC1CCCCC1OS(N)(=O)=O (stereo not drawn) | -6.5 | -0.5 | 7.7 | -3.0 | 7.2 | 1.0
Cc1c(Br)c([N+](=O)[O-])nn1CC(=O)N1CCc2ccccc2C1 | 6.8 | 10.3 | 4.8 | -9.0 | -1.9 | 0.4
COc1cc(C2=NOC(C(=O)NCc3cccs3)C2)cc(OC)c1OC (stereo not drawn) | -3.8 | -0.3 | -10.7 | 1.4 | 3.9 | 2.1
Cc1cc(-c2ccc(C)c(S(=O)(=O)NCC3CCN(Cc4ccccc4F)CC3)c2)on1 | 55.1* | -4.6 | 11.4 | -5.4 | -22.9 | 1.4
C(#Cc1ccccc1)CN1CCCCC1 | 1.2 | -12.0 | 17.9 | -15.4 | -6.0 | 2.7
CC(C)c1cccc(OCCN2CCCC2)c1 | 32.7* | 10.9 | -20.7 | -7.8 | -15.8 | 0.4
COc1cccc(CNc2nc(NCc3ccccc3)nc3ccsc23)c1 | 45.8* | 21.4 | -16.4 | 15.2 | -27.8 | 28.6*
COc1cc(-c2cc(C(=O)N(C)Cc3ccccc3)c3ccccc3n2)cc(OC)c1OC | 22.5* | 6.5 | -1.9 | -5.1 | -11.2 | 4.8
c1ccc(-c2c[n+]3c(n2-c2ccccc2)SCC3)cc1 | -3.8 | -6.4 | 17.2 | -9.3 | 0.1 | 0.2
COc1ccc(-n2c(C)cc(C(=O)COC(=O)Cn3cnc4ccccc43)c2C)cc1 | 20.2* | 33.2* | 2.0 | 2.1 | -11.7 | 8.6
CCOC(=O)C1=C[C@@H](C2CCCCC2)N(S(=O)(=O)c2ccc([N+](=O)[O-])cc2)[C@H]1c1ccccc1 | 22.3 | 26.9* | 3.7 | -0.8 | -8.2 | 0.8
COc1ccc(C(=O)O)cc1S(=O)(=O)NCCCN1CCCC1=O | -19.6 | 25.1* | -8.1 | -1.1 | 0.2 | -0.3
CCOC(=O)C1CCCN(C(=O)c2ccc(S(=O)(=O)N3CCOCC3)cc2)C1 (stereo not drawn) | 17.2 | 0.5 | -21.9 | -0.3 | -6.9 | 0.2
O=C(NCCc1ccccc1)/C(=C\c1ccc([N+](=O)[O-])cc1)NC(=O)c1ccco1 | 6.4 | -6.4 | -9.2 | -2.7 | 2.4 | 2.6
CN1/C(=C/c2cccc[n+]2CCO)Sc2ccccc21 | -17.8 | -7.2 | 8.9 | -8.4 | 7.6 | 0.8
Oc1cc(O)cc(/C=C/c2ccc(O)c(O)c2)c1 | -18.5 | 0.8 | -9.3 | 27.1* | -6.5 | 0.0
c1ccc(Oc2cc(-n3cncn3)ncn2)cc1 | -12.7 | -10.9 | 27.6 | -7.6 | 11.7 | 1.6
CC[N+](C)(CC)CCC(c1ccccc1)C1CCCCC1 (stereo not drawn) | 99.7* | -8.2 | 28.5 | -9.1 | -29.3 | 0.8
CCCS(=O)(=O)N1CCCC(C(=O)Nc2ccc3c(c2)CCC3)C1 (stereo not drawn) | -13.6 | -9.2 | 11.4 | -5.1 | 6.1 | 1.6
SMILES | CHRM1 antagonist | CHO-K1 Ca antag | CHO-K1 Ca PAM | CHRM1 agonist | M1 PAM | CHO-K1 Ca ag
COc1cccc(NC(=O)C(c2ccccc2)N2CCCCC2)c1 (stereo not drawn) | 50.4* | -11.2 | 3.6 | -6.1 | -23.1 | -0.1
CC(C)C(=O)Nc1nnc(NC(=S)Nc2ccccc2)s1 | -2.9 | -1.9 | 9.5 | -6.9 | 9.1 | 19.2*
CCOCCCN(C(=O)CNC(=O)c1ccco1)C(C(=O)NC1CCCC1)c1ccccc1C (stereo not drawn) | 1.4 | 44.5* | 5.1 | -0.1 | -0.1 | 1.6
CCCCC(CC)CNC(=O)C(Cc1ccccc1)NS(=O)(=O)c1ccc2c(c1)CCC(=O)N2 (stereo not drawn) | -4.6 | -8.6 | 7.4 | -2.7 | 4.6 | 4.1
COc1ccccc1C(=O)NCCC(=O)NC1CCCC(C)C1C (stereo not drawn) | -7.2 | -12.0 | 19.6 | -2.5 | 5.9 | 4.0
COc1ccc(S(=O)(=O)N2CCCOC2CNC(=O)C(=O)NC2CCCC2)cc1 (stereo not drawn) | -15.0 | -3.6 | 3.8 | 3.3 | 11.0 | 0.5
CCOC(=O)C1CCCN(C(=O)C(C)Oc2ccc(Cl)cc2Cl)C1 (stereo not drawn) | -2.2 | -5.2 | 0.3 | 21.2* | -7.0 | 0.6
CN(c1ccccc1)S(=O)(=O)c1cccc(C(=O)Nc2nn[nH]n2)c1 | -14.3 | -17.4 | 16.2 | -1.7 | 8.9 | 0.7
CCCCn1c(N)c(N(CCOC)C(=O)c2ccc(-c3ccc(C(C)=O)cc3)o2)c(=O)[nH]c1=O | -5.4 | -11.0 | -1.5 | -1.8 | 2.8 | 0.2
O=C(COC(=O)c1cc(Br)ccc1Cl)NC1CCCC1 | -4.3 | -10.6 | 6.6 | -2.8 | 14.6 | 1.4
CCCC(=O)N(Cc1cc(=O)[nH]c2ccccc12)c1ccc(C)cc1C | 8.2 | -6.2 | -11.5 | 3.2 | -3.7 | 1.3
CN1C(=O)c2cccc3c(N(C)C)ccc(c23)C1=O | -3.9 | 9.2 | 8.8 | 13.5 | 2.5 | 22.5*
CSC(=NC#N)N1CCN(c2ccc([N+](=O)[O-])cc2)CC1 | 6.6 | 23.4 | -0.4 | -11.9 | -1.7 | 2.3
CCC1CCCCN1C(=O)c1ccc(OC2CCN(C(=O)CCOC)CC2)cc1 (stereo not drawn) | -1.2 | -1.0 | 1.7 | -3.3 | 4.4 | 0.5
COc1ccc(F)cc1S(=O)(=O)Nc1ccc(C)cc1 | 5.1 | -4.0 | 14.6 | -8.3 | -8.4 | 0.4
O=S(=O)(c1ccccc1F)N1CCC(Oc2ccc(-n3cnnn3)cc2)CC1 | 21.2 | -0.8 | -3.4 | 6.2 | -12.8 | 22.0*
CN1C(=O)C(C)(C)c2cc(S(=O)(=O)N3CCCC(C(=O)NCc4ccccc4Cl)C3)ccc21 (stereo not drawn) | 12.6 | -3.3 | 17.9 | -7.7 | -8.9 | 0.5
C=C1C(=O)[C@]23C[C@H]1CCC2[C@@]1(C)C(C[C@@H]3O)[C@](C)(C(=O)O)C[C@H](O)[C@@H]1O (stereo partly drawn) | -4.8 | 4.1 | 13.9 | -2.5 | 7.7 | 0.9
O=C(CSc1ccc2ccccc2c1)Nc1ccncc1 | 31.5* | 15.2 | -0.6 | -2.5 | -12.4 | 12.6
Nc1[nH]n2c(=O)cc(-c3ccccc3)nc2c1N=Nc1ccc(S(N)(=O)=O)cc1 | -0.1 | 24.7* | -6.1 | -3.1 | 11.8 | -0.7
CC(C)(C)NS(=O)(=O)c1cc(C(=O)Nc2sccc2C#N)ccc1Cl | 11.5 | 2.5 | 2.7 | -0.2 | -5.2 | 23.4*

Screens deposited in PubChem BioAssay by The Scripps Research Institute Molecular Screening Center.
